The list is not random: actives were taken first. Their share in the collection is about 18%.
TDP1 cell CPT = growth inhibition of DT40 Tdp1-/-;hTDP1 cells with camptothecin (screen for TDP1 inhibitors) | chicken DT40 Tdp1-/-;hTDP1 cells + 20 nM CPT, ATP luminescence, 48 h | Potency, µM (top dose mostly 46.2 µM), actives largely listed as inhibitors | hit rate 12% among 420,000; further: nearly all actives have a fitted effect of over 55% in size
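Cell growth measured by CellTiter-Glo luminescence after a minimum 48 h, 37 C compound exposure with 20 nM CPT in Tdp1-knockout DT40 cells stably expressing hTDP1, seeded 400/well; qHTS titration format.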
PLK1 PBD inh = blocks phosphopeptide binding to human PLK1 polo-box domain. AID 720504. Potency, µM, hits mostly inhibitors. P53350. Plk1 PBD binding of FITC phosphopeptide, fluorescence polarization. hit rate 2.8% among 360,000; further: series mostly up to about 57 µM; nearly all actives have a fitted effect of over 65% in size
GCN5L2 inh = inhibitors of human GCN5L2 histone acetyltransferase; hit rate 0.21% among 390,000; GCN5L2 HAT assay, ThioGlo1 CoA-SH fluorescence; Potency, µM (doses to about 58.9 µM), actives largely listed as inhibitors; Q92830
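GCN5L2 (20 nM) in 50mM HEPES pH 7.5, 0.1mM EDTA, 0.01% Tween-20 preincubated 15 min with compounds at room temperature. Reaction started with H3(1-25) 75uM, acetyl-CoA 70uM, ThioGlo1 50uM; CoA-thiol fluorescence (Ex340/Em540) read at 0 and 20 min.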
DT40 TDP1 no CPT = qHTS for Inhibitors of human tyrosyl-DNA phosphodiesterase 1 (TDP1): qHTS in cells in absence of CPT. Potency, µM (series often up to 46.2 µM), actives largely listed as inhibitors. hit rate 15% among 420,000. DT40 Tdp1-/- hTDP1 cells, no CPT, ATP luminescence, 48 h. AID 686978, 2013; further: nearly all actives have a fitted effect of over 55% in size
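Seeded 400 DT40-hTDP1 cells/well (vehicle DMSO, no 20 nM CPT); pinned compounds; ≥48 hr at 37 °C; CellTiter-Glo luminescence as viability measure.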
TDP1 inh = inhibitors of human tyrosyl-DNA phosphodiesterase TDP1; Q9NUW8; recombinant TDP1, AlphaScreen DNA substrate cleavage; Potency, µM (titrated, usually from 130 µM), hits mostly inhibitors; hit rate 0.28% among 350,000; further: nearly all actives have a fitted effect of over 40% in size
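Signal: AlphaScreen proximity between streptavidin donor and anti-FITC acceptor beads on intact substrate. Reaction: Tdp1 1 nM, substrate 15 nM final, 5 min RT after 15 min compound preincubation.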
VDR inhibitor = inhibitors of human vitamin D receptor; VDR-SRC2-3 peptide fluorescence polarization, 2 h; hit rate 0.93% among 400,000; P11473; Potency, µM, actives largely listed as inhibitors
Target sequence (P11473 whole entry, looked up): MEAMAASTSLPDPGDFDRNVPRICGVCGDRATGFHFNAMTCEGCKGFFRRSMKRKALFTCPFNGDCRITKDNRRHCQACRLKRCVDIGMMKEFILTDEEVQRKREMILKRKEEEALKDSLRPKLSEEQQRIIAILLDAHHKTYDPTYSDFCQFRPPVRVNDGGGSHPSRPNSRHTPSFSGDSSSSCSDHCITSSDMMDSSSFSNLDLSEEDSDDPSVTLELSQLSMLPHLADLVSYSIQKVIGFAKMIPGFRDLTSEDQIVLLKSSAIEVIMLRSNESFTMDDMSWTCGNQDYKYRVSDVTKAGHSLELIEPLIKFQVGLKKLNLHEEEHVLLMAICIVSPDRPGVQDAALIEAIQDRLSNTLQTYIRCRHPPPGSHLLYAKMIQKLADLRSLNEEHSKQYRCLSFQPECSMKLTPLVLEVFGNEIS
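Two reagent solutions held at 4 deg C in the dark were dispensed, compounds pinned at 23 nl, and the mixture incubated 2 h at room temperature. Read-out: fluorescence polarization of VDR–SRC2-3 peptide binding.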
Hits are given with their value; n = inactive; u = inconclusive; x = no result given; [ ] = dose if it differs, or a comment. The call rests on the fitted dose curve; in most records, active means well fitted curve in the direction sought with a large enough effect; inconclusive means small, poorly fitted or top-dose-only effect, or another doubt; inactive means no such curve, though single readings can be large; an effect the other way counts as inactive or inconclusive.

SMILES	TDP1 cell CPT	PLK1 PBD inh	GCN5L2 inh	DT40 TDP1 no CPT	TDP1 inh	VDR inhibitor
COc1ccc(CCCNC(=O)C2Cc3c(-c4ccc(NC(C)=O)cc4)ccnc3O2)cc1 (stereo not given)	16.4µM	n	x	18.4µM	x	x
CNC(=S)NCCc1ccc(OC)cc1	n	n	n	n	n	n
COc1nccnc1NS(=O)(=O)c1ccc(N=Cc2c(C)[nH]n(-c3ccccc3)c2=O)cc1	n	n	n	u	n	n
O=C(CCN1C(=O)/C(=C/c2ccccc2Cl)SC1=S)NNC(=O)c1ccccc1O	u	n	n	u	n	n
CN(C)CCNc1nc2sc3c(c2c(=O)n1-c1ccc(F)cc1)CCCCC3	21µM	n	n	u	n	n
CC1CC(C)CN(S(=O)(=O)c2ccc(C(=O)NCCCn3ccnc3)cc2)C1 (stereo not given)	29µM	n	n	u	n	n
Cc1cc(C)n(-c2ccc(Cl)c(C(=O)Nc3ccc(-c4nnc5n4CCCCC5)cc3)n2)n1	2.1µM	n	n	1.8µM	n	n
COc1ccc(N(C(=O)c2ccco2)C(C(=O)NC2CCCCC2)c2cccs2)cc1OC (stereo not given)	u	n	n	u	n	n
CCOc1ccc(CCNC(=O)c2ccc3c(c2)N(Cc2ccc(F)cc2)CCS3)cc1	u	x	n	15µM	n	n
COc1ccc2[nH]c(=O)c(CN(CC3CCCO3)C(=O)Nc3ccccc3OC)cc2c1 (stereo not given)	13µM	n	n	10µM	n	n
O=C(NCC(c1cccnc1)N1CCN(Cc2ccccc2)CC1)C(=O)Nc1cccc(Cl)c1 (stereo not given)	15µM	x	n	13µM	n	n
CCOc1cc(S(=O)(=O)Nc2cc(C)cc(C)c2)ccc1Cl	16µM	n	n	16µM	n	n
FC(F)(F)c1cnc(Oc2cccc3ccccc23)c(Cl)c1	n	n	n	u	n	n
CC(C)C[C@@H]1O[C@H](C(C)C)Cc2[nH][nH]c(=O)c21	u	n	x	u	x	x
CCn1c(SCc2nc3sc(C(=O)O)c(C)c3c(=O)[nH]2)nnc1-c1ccc(Cl)cc1	n	n	n	n	n	n
CCOc1ccc(N(CC(=O)N2CCN(c3ccc(F)cc3)CC2)S(=O)(=O)c2c(C)noc2C)cc1	26µM	n	n	u	n	n
CCc1ccc(-c2cc(C)no2)cc1S(=O)(=O)N1CCN(c2cc(C)ccc2C)CC1	u	n	n	16µM	n	n
c1cc2c(cc1C1CCCCC1)c1c3n2CCCNC3CCC1 (stereo not given)	7.3µM	n	n	6.5µM	n	n
CC1CCN(C(=O)Cn2cc(SCC(=O)NCc3ccccc3)c3ccccc32)CC1	u	x	n	u	n	n
CCOC(=O)c1sc(=S)n(C)c1N	n	n	n	n	n	n
Cc1ccc(S(=O)(=O)N2CCSC2c2ccco2)cc1 (stereo not given)	n	n	n	18.4µM	n	n
O=C1CCCc2cc(S(=O)(=O)NCC3CCC(C(=O)Nc4ccccc4F)CC3)ccc2N1 (stereo not given)	u	x	n	u	n	n
CCOC(=O)c1c(C)[nH]c(C)c1C(=O)COC(=O)[C@@H](NC(=O)c1ccccc1OCC)C(C)C	u	n	n	21µM	n	n
COc1ccc(COC[C@H](C)[C@H](O[Si](C)(C)C)[C@@H](C)[C@H]2OC(=O)[C@H]2C)cc1	x	x	x	x	n	n
CCNc1nc(SCCOc2ccc(Cl)cc2Cl)nc(N(C)C)n1	u	n	n	u	n	n
SMILES	TDP1 cell CPT	PLK1 PBD inh	GCN5L2 inh	DT40 TDP1 no CPT	TDP1 inh	VDR inhibitor
CCN(CC(=O)Nc1c(F)cccc1F)C(=O)C1CCN(c2ncnc3sc(C)c(C)c23)CC1	21µM	n	n	18µM	n	n
COC(=O)c1ccc(C)c(NS(=O)(=O)c2ccc3c(c2)OCCO3)c1	0.92µM	n	n	0.92µM	n	n
O=C(NCc1cccnc1)/C(=C/c1ccc(-c2ccc(Cl)cc2)o1)S(=O)(=O)c1ccccc1	5.2µM	u	n	7.3µM	n	22µM
CCOC(=O)N1CCN(c2c(NCc3ccc(N(C)C)cc3)c(=O)c2=O)CC1	n	n	n	n	n	n
CCCCCCc1cc2cc(-c3nnc(-c4cccc(Cl)c4)o3)c(=O)oc2cc1O	n	x	n	n	n[12.3 µM]	n
Cc1ccc(CN2CCSc3ccc(C(=O)NCC4CCCO4)cc32)cc1 (stereo not given)	u	n	n	u	n	n
CCCCn1c(N)c(N(Cc2ccccc2)C(=O)COc2ccccc2F)c(=O)[nH]c1=O	n	n	n	n	n	n
O=C(N/N=C/c1cccc2ccccc12)c1cccnc1	n	n	n	n	x	n
COCCc1nn2c(=O)cc(COC(=O)c3ccc(Br)cc3)nc2s1	n	x	n	n	n	n
O=C(NCCc1c[nH]c2ccccc12)C(=O)Nc1ccccc1	n	n	n	u	n	n
COc1cccc(N(C(=O)Cc2cccs2)C(C(=O)NC2CCCC2)c2ccncc2)c1 (stereo not given)	n	n	n	n	x	n
O=[N+]([O-])c1ccc(O)c(/C=N/Nc2ncnc3c2cnn3-c2ccccc2)c1	3.7µM	n	n	3.7µM	x	n
O=C(NCc1cccnc1)c1cc(C2CCCCN2C(=O)CCCc2ccccc2)on1 (stereo not given)	29µM	n	x	u	x	x
Cc1cccn2c(=O)c3cc(C(=O)NC4CCCC4)c(=N)n(CCc4ccccc4)c3nc12	2.9µM	n	n	3.7µM	x	n
Cc1ccccc1CNC(=O)c1ccc2nc(SCc3ccc(F)cc3)n(C)c2c1	u	x	n	u	n	n
CC(C)(C)c1cc2ncnc(N3CCCCC3)c2s1	13µM	n	n	29µM	x	n
O=C(CSc1nc2c([nH]c3ccccc32)c(=O)n1-c1ccccc1)N1CCCC1	n	x	n	n	n	n
Cc1ccc(-c2noc(CNS(=O)(=O)c3ccccc3)n2)cc1	u	n	n	u	n	n
CCc1cccc(NC(=O)CCn2c(=O)c3cccn3c3cccnc32)c1	n	x	u	n	n	n
Cc1c(Cl)cccc1NC(=S)N1CCCCCC1	u	n	n	18µM	n	n
CCOc1ccc(C2C(C(=O)c3ccc(C)o3)=C(O)C(=O)N2c2cc(C)on2)cc1OC (stereo not given)	n	n	n	n	n	n
CCN(Cc1ccccc1)C(=O)c1nc(-c2cccc(F)c2)n2c1CCCCC2	u	x	n	u	n	n
O=C(C1CCN(S(=O)(=O)c2cccs2)CC1)N1CCN(Cc2ccccc2)CC1	n	n	n	u	n	n
CCN(CC)c1ccc(/C=N/NC(=O)c2nnn(-c3nonc3N)c2CN(C)C2CCCCC2)cc1	n	n	x	u	x	x
CC1COC(=O)O1 (stereo not given)	x	x	n	x	n	n
COc1cc(OC)cc(C(=O)Nc2ccccc2C(=O)NC2CC2)c1	u	n	n	16µM	n	n
